The nature of this assay: growth inhibition of WT strain, primary screen, mitochondrial fusion inhibitor project, WT and mutant strains, chemical genetic (AID 1362). As to conditions: mitochondrial fusion phenotypic screen, at 10 µM.
[1] abbreviates: WT strain, growth inhibition, stronger effect = higher value.

Structures are written as SMILES. The campaign covered roughly 190,000 compounds. About 4,000 (2.1%) were called active. Cut-off read from the data, not from the text of the source: active = inhibition above about 58%; inactive = the rest, inconclusive results apart; tested in S. cerevisiae. The sample as a whole holds a higher share of actives than the screen did.

`Cc1cccc(C)c1NC(=O)C1(C)c2cccc[n+]2CC(=O)N1Cc1cccs1` (stereo unspecified): the inhibition was -7.87% (inactive) under setting [1] and 0.75% (mutant strain inhibition).

Consider `COCCCNC(=S)N(Cc1ccccc1)Cc1ccc(F)cc1`, for which the inhibition by setting is: under setting [1], 31.2% (inactive); (mutant strain inhibition) 41.6%.

For `O=C(NCc1ccccc1)C1CCCN(c2nc3ccsc3c(=O)s2)C1` (stereo unspecified), the inhibition was -14.1% (inactive) under setting [1] and 0.23% (mutant strain inhibition).

Turning to `O=C(NCCCN1CCOCC1)c1ccccc1NS(=O)(=O)c1ccc(F)cc1`, the inhibition by setting is: under setting [1], -8.48% (inactive); (mutant strain inhibition) 6.56%.

Turning to `CC(=O)Nc1ccc(NC(=S)NC(=O)/C=C/c2ccccc2)cc1`, the inhibition reads like this: under setting [1], -1.35% (inactive); (mutant strain inhibition) -0.82%.

Regarding `CCN(CCCNC(=O)CSc1cc(=O)n(C)c2cc(Cl)ccc12)Cc1ccccc1`, the inhibition runs as follows: under setting [1], -10.6% (inactive); (mutant strain inhibition) -11.8%.

In the case of `O=C(NCc1ccc(Cl)cc1)NCc1ccc(Cl)cc1`, the inhibition is 4.16% (inactive) under setting [1] and 4.87% (mutant strain inhibition).

On to `CC(C(=O)NC1CCCC1)N(c1ccc(Oc2ccccc2)cc1)S(C)(=O)=O` (stereo unspecified), for which the inhibition runs as follows: under setting [1], 20.8% (inactive); (mutant strain inhibition) 6.65%.

For `Cc1cc(C(C)(C)C)cc(S(=O)(=O)Nc2ccc(C(=O)O)cc2)c1C`, the inhibition was -13% (inactive) under setting [1] and 10.3% (mutant strain inhibition).

With `Cc1ccc2c(c1)C1CN(C)CCC1N2S(=O)(=O)c1ccc(Oc2ccc([N+](=O)[O-])cc2)cc1` (stereo unspecified), the inhibition reads like this: under setting [1], 78.9% (active); (mutant strain inhibition) 62.2%.

Take `CC(C)(C)NC(=O)c1ccc(Cn2cc(C(F)(F)F)ccc2=O)cc1`: the inhibition is 3.12% (inactive) under setting [1] and 11.4% (mutant strain inhibition).

Turning to `COc1cccc(C(=O)Oc2cc(C)[nH]c(=O)c2[N+](=O)[O-])c1`, the inhibition runs as follows: under setting [1], 15.8% (inactive); (mutant strain inhibition) -9.84%.

As for `O=C(CSc1nnc(Nc2ccccc2)s1)Nc1cccnc1Cl`, the inhibition was -3.41% (inactive) under setting [1] and -15.4% (mutant strain inhibition).

Take `CCO[C@H]1OC(C(=O)N2CCCCCCC2)=C[C@@H](c2ccc(C(F)(F)F)cc2)[C@@H]1CCCO`: the inhibition was -11% (inactive) under setting [1] and 9.51% (mutant strain inhibition).

Regarding `O=c1cnnc(Nc2ccccc2F)[nH]1`, the inhibition runs as follows: under setting [1], -19.8% (inactive); (mutant strain inhibition) -21.4%.

Turning to `O=C(Nc1ncccn1)c1cccs1`, the inhibition runs as follows: under setting [1], 71.2% (active); (mutant strain inhibition) 28.9%.

Take `C/C(=N\NC(=S)NC(C)C)c1ccc(C(C)(C)C)cc1`: the inhibition runs as follows: under setting [1], 70.2% (active); (mutant strain inhibition) 59%.

For the molecule `CC12CCC(C(=O)N(c3cccc(Cl)c3)C1=O)C2(C)C` (stereo unspecified), the inhibition reads like this: under setting [1], 15.3% (inactive); (mutant strain inhibition) 1.52%.

In the case of `COC(=O)c1sc(NC(=O)c2csc3c2CCCC3)nc1C`, the inhibition by setting is: under setting [1], 16.5% (inactive); (mutant strain inhibition) 0.86%.

Take `O=C(COC(=O)c1ccncc1)c1ccccc1`: the inhibition is -12.9% (inactive) under setting [1] and 3% (mutant strain inhibition).

`CN(C)CCN=c1cc(-c2ccccc2)oc2ccc(Cl)cc12`: the inhibition was 10.8% (inactive) under setting [1] and 15.6% (mutant strain inhibition).

With `Cc1ccc(N(CC(=O)Nc2cccc(N(C)S(C)(=O)=O)c2)S(C)(=O)=O)cc1`, the inhibition by setting is: under setting [1], 0.56% (inactive); (mutant strain inhibition) -23%.

For the molecule `CC(=O)Nc1ccc(CN2CCN(Cc3ccc(F)c(F)c3)C(CCO)C2)cc1` (stereo unspecified), the inhibition is, setting by setting: under setting [1], 1.99% (inactive); (mutant strain inhibition) 5.61%.

As for `Cc1ccc(OCc2n[nH]c(=S)n2-c2ccc(C)cc2)cc1`, the inhibition was 69.9% (active) under setting [1] and 60.1% (mutant strain inhibition).

Take `CC1=NN(c2cccc(Cl)c2)C(=O)C12CC(C)=C(C)CS2` (stereo unspecified): the inhibition is, setting by setting: under setting [1], 71.2% (active); (mutant strain inhibition) 49.2%.

Turning to `Cc1ccc(OCC(=O)N/N=C/c2ccncc2)cc1`, the inhibition was -0.91% (inactive) under setting [1] and -0.34% (mutant strain inhibition).

On to `Cc1nc2ccccc2cc1OCc1ccc(F)cc1`, for which the inhibition was -15.6% (inactive) under setting [1] and -4.03% (mutant strain inhibition).

Regarding `O=c1[nH]c(CN2CCOCC2)nc2scc(-c3ccccc3)c12`, the inhibition is 5.72% (inactive) under setting [1] and -6.95% (mutant strain inhibition).

Turning to `CCn1c(SCC(=O)Nc2nc3ccc(OC)cc3s2)nnc1-c1ccoc1C`, the inhibition runs as follows: under setting [1], 42% (inactive); (mutant strain inhibition) 9.68%.

With `O=S(=O)(NCc1ccccc1)c1ccc(S(=O)(=O)N2CCCC2)cc1`, the inhibition by setting is: under setting [1], 5.86% (inactive); (mutant strain inhibition) -0.28%.

`COc1ccc2c(c1)CCc1c(C(=O)Nc3c(C)n(C)n(-c4ccccc4)c3=O)noc1-2`: the inhibition under setting [1] is -9.3% (inactive) and the inhibition (mutant strain inhibition) is -13%.

Regarding `O=C(N/N=C/C=C/c1ccco1)c1cccs1`, the inhibition is, setting by setting: under setting [1], -12.2% (inactive); (mutant strain inhibition) -0.62%.

Regarding `COc1ccc(-c2nnc(SCC(=O)c3cccs3)o2)c(OC)c1`, the inhibition under setting [1] was 63.6% (active) and the inhibition (mutant strain inhibition) stood at -1.8%.

Turning to `CCN(CC)C(=O)Cn1cc(S(=O)(=O)CC(=O)NCc2ccc3c(c2)OCO3)c2ccccc21`, the inhibition reads like this: under setting [1], -10.5% (inactive); (mutant strain inhibition) 4.73%.

Consider `CN1C2CCC1/C(=C\c1ccccc1Cl)C(=O)/C2=C\c1ccccc1Cl`, for which the inhibition is, setting by setting: under setting [1], 60.7% (active); (mutant strain inhibition) 32.3%.

On to `OCCC1CN(Cc2cccc(O)c2)CCN1CCc1ccccc1` (stereo unspecified), for which the inhibition under setting [1] was 9.78% (inactive) and the inhibition (mutant strain inhibition) is 8.67%.

For the molecule `CCOCCCNC(=O)C(NC(=O)Cc1c[nH]c2ccccc12)c1ccc(OC)cc1` (stereo unspecified), the inhibition under setting [1] was -1.73% (inactive) and the inhibition (mutant strain inhibition) was 8.23%.

Take `CCN=C1SC(CC(=O)Nc2ccc(C)cc2)C(=O)N1CC` (stereo unspecified): the inhibition by setting is: under setting [1], -14.8% (inactive); (mutant strain inhibition) 6.26%.

In the case of `CCSC1=NCCN1C(=O)c1ccc(S(=O)(=O)N(CC)CC)cc1`, the inhibition is 1.64% (inactive) under setting [1] and -5.04% (mutant strain inhibition).

On to `COC(=O)c1sccc1NC(=O)c1csc2c1CCCC2`, for which the inhibition reads like this: under setting [1], 71.3% (active); (mutant strain inhibition) 48.8%.

For `CCc1nc(C)ccc1OCC(=O)N(CC)CC`, the inhibition is, setting by setting: under setting [1], -20.5% (inactive); (mutant strain inhibition) -10.4%.

For `Cc1cc2ccccc2n1CCC(=O)O`, the inhibition runs as follows: under setting [1], 7.54% (inactive); (mutant strain inhibition) 5.92%.

Take `O=S(=O)(c1ccc2c(c1)OCCO2)N1CCc2ccccc21`: the inhibition was -3.01% (inactive) under setting [1] and -8.75% (mutant strain inhibition).
